# Compound activity (PubChem BioAssay)
# TexasRed fluor: counter-screen for TRb-SRC2 inhibitors: fluorescence interference. TRb/SRC2 Texas Red total fluorescence interference. 280,000 tested, 0.29% active. Potency, µM (top dose mostly 106 µM), without a hit: at the top dose fluorescence change, negative = quenching. AID 1479; active = well fitted curve in either direction with a large enough effect; inconclusive = small, poorly fitted or top-dose-only effect; also: potency is read from the fitted curve at half-maximal effect; % is scaled to controls: 0 for no effect and ±100 for the full control effect
#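 Flags fluorescent or light-absorbing compounds by total fluorescence, S + 2P, at 555 nm excitation and 632 nm emission. Mixture: 20 nM Texas Red SRC2 peptide, 0.6 uM human TRb LBD, 1 uM T3, 5% DMSO; compound exposure 5 h at ambient temperature.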
# RGS12 GoLoco inh: inhibitors of human Gai1-RGS12 GoLoco interaction (red fluorophore) | P63096 | Gai1:RGS12 GoLoco peptide FP, rhodamine, 10 min | Potency, µM (titrated, usually from 61.6 µM), for inactives: at the highest dose activity, negative = inhibition, most hits filed as inhibitors | 230,000 tested, 0.44% active | AID 880; active = well fitted inhibition curve with a large enough effect, not every such curve was filed as active; inactive = no such curve, though single readings can be large or run the other way; also: potency is read from the fitted curve at half-maximal effect; % is scaled to controls: 0 for no effect and ±100 for the full control effect; nearly all actives have a fitted effect of over 30% in size
# CBFb-RUNX1 inh: blocks binding between human CBF-beta and RUNX1 | Q01196+Q13951 | AlphaScreen CBFb-His/RUNX1-biotin binding, biochemical | Potency, µM (highest dose often 59.8 µM), inactives show top-dose activity, negative = inhibition, most hits filed as inhibitors | 230,000 tested, under 10 active; also: % of control where 0% means no effect
#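 AlphaScreen binding: CBFb-His and RUNX1-biotin (30 nM each) preincubated 20 min, compound added for 15 min, then nickel and streptavidin beads for 90 min, all at room temperature. Disruption of the interaction by any mechanism counts as activity.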
# TRb SRC2 PPI: TRbeta-SRC2 interaction inhibition. P10828. TRbeta-SRC2 peptide binding, fluorescence polarization; receptor liganded with 1 µM T3. Potency, µM (titrated, usually from 106 µM), without a hit: at the highest dose activity change, negative = inhibition, hits mostly inhibitors. 280,000 tested, 0.065% active;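 also: potency is read from the fitted curve at half-maximal effect; plate controls were bound peptide for no effect and peptide without receptor for full effect; nearly all actives have a fitted effect of over 50% in size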
# Target sequence (P10828 whole entry, looked up): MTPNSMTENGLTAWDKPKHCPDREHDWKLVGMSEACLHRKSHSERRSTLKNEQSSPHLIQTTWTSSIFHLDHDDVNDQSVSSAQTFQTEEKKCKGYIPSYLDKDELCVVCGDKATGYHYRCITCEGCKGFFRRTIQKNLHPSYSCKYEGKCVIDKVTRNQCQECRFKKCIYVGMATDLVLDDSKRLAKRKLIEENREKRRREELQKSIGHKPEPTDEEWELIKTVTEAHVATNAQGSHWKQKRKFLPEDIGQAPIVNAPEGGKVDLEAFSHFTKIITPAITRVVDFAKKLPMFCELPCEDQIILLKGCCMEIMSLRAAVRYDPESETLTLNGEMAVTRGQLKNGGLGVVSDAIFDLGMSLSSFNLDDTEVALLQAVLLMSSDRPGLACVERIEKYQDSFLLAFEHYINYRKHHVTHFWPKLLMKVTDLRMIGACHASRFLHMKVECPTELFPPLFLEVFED
#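 Compounds were added to 0.6 uM TRb ligand-binding domain and 20 nM Texas Red-labeled SRC2 peptide in Tris buffer containing 1 uM T3, incubated 5 hr at ambient temperature, then read by fluorescence polarization.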
# Epigenetic derep: epigenetic control regulation, reporter derepression; 280,000 tested, 0.2% active; murine LDR cells, GFP reporter derepression, 30 h; Potency, µM (top dose mostly 53.9 µM), inactives show at the top dose GFP activation, actives largely listed as activators; AID 1865; also: potency is read from the fitted curve at half-maximal effect; % of control where 0% means no effect; nearly all actives have a fitted effect of over 60% in size
#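 In this reporter-derepression format, murine cells bearing a silenced integrated CMV-GFP locus incubate with test compound (30 h, 37 C), then are washed and imaged; fluorescent objects of 20–120 um count as induced cells.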
# The depositor's hits bear a star; ? = inconclusive; / = no result shown; [ ] = dose if it differs, or a comment. This is a sample that favours compounds with a hit; in the whole collection about 0.71% have one here. Unless noted, calls follow the shape of the dose curve; as a rule, active = well fitted curve in the direction sought with a large enough effect; inconclusive = small, poorly fitted or top-dose-only effect, or another doubt; inactive = no such curve, though single readings can be large; an effect the other way counts as inactive or inconclusive.
SMILES,TexasRed fluor,RGS12 GoLoco inh,CBFb-RUNX1 inh,TRb SRC2 PPI,Epigenetic derep
CCCCS(=O)(=O)N1CCc2nc(-c3ccc(OC)cc3C)c3c(c2C1)CO[C@@H](c1ccccc1)C3,-3%[11.2 µM],6%[14.2 µM],0%[13.1 µM],-4%[11.2 µM],/
CCCSc1ncc(Cl)c(C(=O)Nc2sc3c(c2C(=O)NCC)CCCC3)n1,-43%,/,/,3%,4.5µM*
Oc1ccc2c(c1)OCC1(O)Cc3cc(O)c(O)cc3C21 (centres undefined),?,-165%,7%,?,3%
CCCCC(CC)COC(=O)/C=C\C(=O)OCC(CC)CCCC (centres undefined),-6%[201 µM],/,/,3%[201 µM],/
NC(=O)C[n+]1cccc2ccccc21,-2%,11µM*,3%,-11%,0%
N/N=C1/c2ccccc2N[C@H]1OC(=O)Nc1cccc(Cl)c1,/,0%[14.2 µM],/,/,/
O=C(NCCN1CCCC1)c1ccc(-n2c(=O)c(=O)[nH]c3ccccc32)cc1,/,/,/,/,1%
COc1ccccc1-[n+]1c(C)cc(/C=C2\Sc3ccccc3N2C)cc1C,-3%,26%,16%,3%,7.9µM*
CCN1C(=S)SC(=O)C1=C1C=C(C)N(CCO)C(C)=C1,0%,10%,7%,6%,14µM*
Cc1ccc(-c2cc3nccc(-c4cc([N+](=O)[O-])ccc4O)n3n2)cc1,45µM*[quencher],/,/,-6%,0%
Cc1ccc(CNC(=O)CCN2C(=O)C(C)Oc3ccc(C)cc32)cc1 (centres undefined),35µM*[quencher],/,/,-17%[53 µM],-2%
Nc1nc(SCc2ccccc2Cl)nc2nc3c(cc12)CCCC3,1%,37%,11%,4%,-1%
O=c1[nH]c2ccc([N+](=O)[O-])cc2nc1/C=C(\O)c1ccccc1,-2%,-6%,15%,-4%,6.3µM*
CCCn1cc(S(=O)(=O)c2ccc(C)c(C)c2)c(=O)c2cc(F)c(N3CCCCC3)cc21,282µM*[quencher],/,/,-21%,0%
NCCn1oc(=O)[nH]c1=O,-3%,-1%,-10%,-1%,5%
CCc1ccc(S(=O)(=O)Nc2ccc(O)c(C(=O)O)c2)cc1,/,/,/,/,-2%
Cc1sc2ncn(CC(=O)N(C)c3cccc(C(F)(F)F)c3)c(=O)c2c1S(=O)(=O)N1CCN(c2ncccn2)CC1,0.079µM*[quencher],/,/,-25%[53 µM],-1%
CC(=Nc1ccccc1N)c1c(C)cc(=O)n(O)c1O,3%,/,?,12%,/
N#C/C(=C\Nc1ccc2cn[nH]c2c1)c1nc(-c2ccc(Cl)cc2)cs1,?,82%,1%,71µM*,7%
CC1=NN(c2nc(-c3ccc(C)cc3)cs2)C(=O)C1N=Nc1ccccc1O (centres undefined),-6%,60%,?,-4%,8%
CC(=O)Nc1ccc(S(=O)(=O)NC2=NCN(C(C)C)CN2)cc1,13µM*[quencher],/,/,-4%,0%
Cc1ccc(N2C(=O)C3CC(c4ccccc4)=C4C5C=CC(C6C(=O)N(c7ccc(C)cc7C)C(=O)C56)C4C3C2=O)c(C)c1 (centres undefined),1%,32µM*,-9%,-3%,0%
CCN(Cc1c(F)cccc1Cl)c1c([N+](=O)[O-])cc(C(F)(F)F)cc1[N+](=O)[O-],-2%[201 µM],/,/,-4%[201 µM],/
CO/N=C(/C(=O)NC1C(=O)N2C(C(=O)O)=C(CSc3nc(=O)c(O)nn3C)CSC12)c1csc(N)n1 (centres undefined),-2%,-6%,?,-7%,1%
C[C@H](C(=O)c1ccccc1)C(c1ccccc1)N1CCOCC1 (some centres undefined),/,1%[14.2 µM],/,/,/
SMILES,TexasRed fluor,RGS12 GoLoco inh,CBFb-RUNX1 inh,TRb SRC2 PPI,Epigenetic derep
CCOc1ccc(C(=O)c2cn(CC(=O)Nc3ccc(Cl)cc3)c3cc4c(cc3c2=O)OCCO4)cc1,0%,/,/,1%,2%
CCOc1ccccc1CNC(=O)c1nn(C)c2c1CS(=O)(=O)c1ccccc1-2,0.11µM*[quencher],/,/,-25%,0%
O=C(NN1C(=O)c2ccccc2NC1c1ccc([N+](=O)[O-])o1)c1ccccc1 (centres undefined),0%,0%,3%,-2%,-1%
NC(C(=O)N[C@@H]1C(=O)N2C(C(=O)O)=C(Cl)CS[C@H]12)c1ccccc1 (some centres undefined),0%,7%,-15%,8%,-1%
CC(C)(C)c1cc(C(C)(C)C)c2oc(=O)c(-c3nc4ccccc4[nH]3)cc2c1,3%,/,/,-2%,14%
COc1cc(/C=C2/NC(=O)N(c3cccc(Cl)c3)C2=O)ccc1O,-7%,19%,2%,-5%,-1%
CC1=CC(C#N)(C#N)C(C#N)(C#N)C(c2ccccc2)N1 (centres undefined),9%,32µM*,-10%,-3%,-2%
Cc1ccccc1OCCSc1nc(C)c(Cc2ccccc2)c(=O)[nH]1,3.2µM*[quencher],/,/,?,-2%
CC(C)(N=C=O)c1cccc(C(C)(C)N=C=O)c1,-6%[201 µM],/,/,0%[201 µM],/
CCN(CCCNC(=O)c1cc(Nc2ccccc2OC)nc2ccccc12)c1cccc(C)c1,-1%,/,/,1%,6%
CCCOc1ccccc1C1C(C(=O)Nc2ccccc2)=C(C)Nc2nnnn21 (centres undefined),0.1µM*[quencher],/,/,-11%,1%
Cc1ccc(Nc2nnc(-c3ccc(C)c(S(=O)(=O)N4CCOCC4)c3)c3ccccc23)c(C)c1,0.014µM*[quencher],/,/,-12%,-1%
COc1ccc(OC)c2c1C(=O)c1ccccc1C2=O,-4%,7.9µM*,2%,-7%,-2%
O=C(O)c1ccc(Nc2cc(Cl)c3nonc3c2[N+](=O)[O-])cc1,-2%,14µM*,4%,5%,-1%
Fc1ccccc1N1CCN(c2ncnc3onc(-c4cccc(Cl)c4)c23)CC1,-1%,/,/,-2%,2%
CCOC(=O)/C=C/C(=O)OCC(=O)Nc1ccc(OC)c(Cl)c1,0%,-3%,9%,-5%,-1%
O=C(O)/C=C/C(=O)Nc1ccc(OC(F)(F)F)cc1,-6%,-3%,5%,-4%,-1%
O=c1c2sc3ccccc3c2n(Cc2cccc(C(F)(F)F)c2)c(=O)n1Cc1ccc(F)cc1,0%,/,/,-6%,1%
O=C(NCCCN1CCOCC1)c1cc(-c2cccs2)on1,1%,-5%,5%,-15%,14µM*
CCOC(=O)c1sc2cc([N+](=O)[O-])cc(SCC(C)C)c2c1N,-3%,73%,-1%,-6%,3.2µM*
COc1ccc(NC(=O)c2cn3c4c(ccc(Cl)c4c2=O)OC(C)C3)cc1OC (centres undefined),25µM*[quencher],/,/,-18%,18µM*
Cc1ccc(CSCC(=O)N/N=C/c2ccc(OCC(=O)Nc3ccc(C)cc3)cc2)cc1,-15%,76%,1%,27%,-8%
CCCCCCCCCCO,0%[5.17e+03 µM],/,/,3%[5.17e+03 µM],/
CNc1ncnc2c1ncn2[C@@H]1O[C@H](CO)[C@H](O)[C@H]1O,-7%,4%,-3%,1%,-1%
CCSc1ncc(Cl)c(C(=O)Nc2nc3ccc(OC)cc3s2)n1,2.5µM*[quencher],/,/,?,0%
COc1cccc(C2=Nn3c(nnc3-c3ccc(OC)cc3OC)SC2)c1,-1%,/,3%,-6%,/
Cc1cccc(NC(=O)CN2C(=O)N/C(=C\c3cccn3-c3cccc(C(=O)O)c3)C2=O)c1,0%,-18%,-27%,2%,9%
CCOC(=O)CC1C(=O)NCCN1C(=O)c1cc2c(=O)n3cccc(C)c3nc2s1 (centres undefined),-2%,-7%,1%,-3%,-2%
O=C1C2N=NN(CC(=O)N3N=C(c4ccccc4)CC3c3ccc([N+](=O)[O-])cc3)C2C(=O)N1c1ccccc1 (centres undefined),-1%,8%,-11%,5%,0%
